Assay results: PubChem BioAssay (NCATS)
“And” between values parts separate entries of the source, which are not always exact repeats. Equal entries are not always repeated. Inconclusive results are not listed. The source made the active and inactive calls. Unless noted, calls follow the shape of the dose curve; as a rule, active = well fitted inhibition curve with a large enough effect; inconclusive = small, poorly fitted or top-dose-only effect; inactive = flat fitted curve, though single readings scatter. Where a SMILES comes first, the peptide text is derived from it. Bridges are numbered along the chain shown (N, C = ends). [ ]: non-standard residue; d: D form. hArg = N=C(N)NCCCC[C@H](N)C(=O)O; Mpa = O=C(O)CCS

Columns and labels:
[1] = Drug repurposing screens with cells derived from glioblastoma tumor samples (AID 1345199); settings: GBM patient neurospheres viability, ATP luminescence, 48 h; also: % is scaled to controls: 0 for no effect and ±100 for the full control effect; nearly all actives have a fitted effect of over 40% in size
In short: (§1)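 Four patient lines of CD133+ GBM neurospheres were screened at several concentrations; hits were retested in those lines plus three slower-growing GBM lines, using 48-hour treatment and ATP-based viability.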

astro = control astrocytes; assay: as above; settings: viability, ATP luminescence, 48 h; series mostly up to 45.9 µM
In short: as §1

[2] = target: Nuclear receptor subfamily 1 group I member 2 (Rattus norvegicus) (UniProt Q9R1A7); assay: qHTS assay for small molecule activators of the rat pregnane X receptor (rPXR) signaling pathway (AID 651751; call rule not given here; also: 0% is about no effect); settings: rPXR reporter cells, luciferase (One-Glo), 24 h
[3] = qHTS assay for small molecule activators of the human pregnane X receptor (PXR) signaling pathway (AID 720659; call rule not given here; also: 0% is about no effect); settings: DPX-2 HepG2 CYP3A4-luciferase, 24 h; series mostly up to 92.3 µM
[4] = at 45.9 µM (top of the series), tumour line B
[5] = at 45.9 µM (top of the series), tumour line D
[6] = at 46 µM (top of the series), tumour line A
[7] = at 46.1 µM (top of the series), tumour line C
[8] = at 20 µM (top of the series), tumour line C
[9] = at 21.2 µM (top of the series), tumour line B
[10] = at 21.2 µM (top of the series), tumour line D

Sequence of Nuclear receptor subfamily 1 group I member 2 (Rattus norvegicus) (Q9R1A7 whole entry, looked up): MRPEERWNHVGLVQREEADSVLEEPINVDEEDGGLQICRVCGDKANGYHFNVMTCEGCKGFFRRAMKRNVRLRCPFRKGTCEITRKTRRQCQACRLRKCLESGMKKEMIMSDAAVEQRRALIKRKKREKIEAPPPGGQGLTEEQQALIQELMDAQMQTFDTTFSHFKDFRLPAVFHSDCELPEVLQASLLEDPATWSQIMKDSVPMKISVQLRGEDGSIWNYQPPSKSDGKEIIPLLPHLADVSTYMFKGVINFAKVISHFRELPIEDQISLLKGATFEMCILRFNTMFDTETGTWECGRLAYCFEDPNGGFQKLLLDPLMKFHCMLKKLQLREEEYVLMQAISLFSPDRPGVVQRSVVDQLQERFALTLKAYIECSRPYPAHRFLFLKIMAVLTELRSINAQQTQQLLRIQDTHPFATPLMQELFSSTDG

O=C(O)CNC(=O)c1ccccc1I
inactive: activity, negative = cell killing [1, 4] -1.24% | activity, negative = cell killing [1, 5] 4.71% | activity, negative = cell killing [1, 6] -24.5% | activity, negative = cell killing [1, 7] -16.1% | outcome (astro)

NC(=O)[C@@H]1CSSCCC(=O)N[C@@H](CCCCN=C(N)N)C(=O)NCC(=O)N[C@@H](CC(=O)O)C(=O)N[C@@H](Cc2c[nH]c3ccccc23)C(=O)N2CCC[C@H]2C(=O)N1 ([Mpa][hArg]GDWPC-NH2; disulfide 1-7)
inactive: activity, negative = cell killing [1, 4] 1.12% | activity, negative = cell killing [1, 5] 4.68% | activity, negative = cell killing [1, 6] -11% | activity, negative = cell killing [1, 7] -19.2% | outcome (astro)

C=CCOc1ccccc1OCC(O)CNC(C)C (stereo not given)
inactive: activity, negative = cell killing [1, 8] -4.31% | activity, negative = cell killing [1, 9] 1.37% | activity, negative = cell killing [1, 10] -11.5% | outcome (astro)

Nc1ccc(S(=O)(=O)c2ccc(N)cc2)cc1
inactive: activity, negative = cell killing [1, 4] -14.4% | activity, negative = cell killing [1, 5] 8.15% | activity, negative = cell killing [1, 6] -30% | activity, negative = cell killing [1, 7] -8.46% | outcome (astro) | max response [2] -2.07% and 2.17% | outcome [3]

CC(=O)N[C@@H](Cc1ccc(O)cc1)C(=O)O
inactive: activity, negative = cell killing [1, 4] -9.92% | activity, negative = cell killing [1, 5] -7.49% | activity, negative = cell killing [1, 7] 6.62% | outcome (astro)

Cc1ccc(C(C)C)c(O)c1
inactive: activity, negative = cell killing [1, 4] -5.11% | activity, negative = cell killing [1, 5] -0.376% | activity, negative = cell killing [1, 6] -10.8% | activity, negative = cell killing [1, 7] 0.583% | outcome (astro) | max response [2] -0.755% | outcome [3]

NCC1CCC(C(=O)Oc2ccc(CCC(=O)O)cc2)CC1 (stereo not given)
inactive: activity, negative = cell killing [1, 4] -0.713% | activity, negative = cell killing [1, 5] -15% | activity, negative = cell killing [1, 7] 8.61% | outcome (astro)

CC(C)(C)NCC(O)COc1cccc2c1CCC(=O)N2 (stereo not given)
inactive: activity, negative = cell killing [1, 8] -4.91% | activity, negative = cell killing [1, 9] -10.6% | activity, negative = cell killing [1, 10] 12.4% | outcome (astro)
